Assay [1] deals with MAP kinase-activated protein kinase 2 (Homo sapiens) (UniProt P49137). The settings on record: at 10 µM.
Assay [2] addresses Serine/threonine-protein kinase MARK1 (Homo sapiens) (UniProt Q9P0L2). The note with it: at 1 µM.
The target is the same in assay [3]. The settings on record: at 10 µM.
In assay [4] the target is Dual specificity mitogen-activated protein kinase kinase 1 (Homo sapiens) (UniProt Q02750). The note with it: at 1 µM.
The target is the same in assay [5]. The note with it: at 10 µM.
Assay [6] deals with Maternal embryonic leucine zipper kinase (Homo sapiens) (UniProt Q14680). The settings on record: at 1 µM.
For assay [7] the target is unchanged. The settings on record: at 10 µM.
The target of assay [8] is Misshapen-like kinase 1 (Homo sapiens) (UniProt Q8N4C8). The note with it: at 1 µM.
For assay [9] the target is unchanged. The settings on record: at 10 µM.
The target of assay [10] is T1, Dual specificity mitogen-activated protein kinase kinase 6 (Homo sapiens) (UniProt P52564).
T1 sequence (whole entry): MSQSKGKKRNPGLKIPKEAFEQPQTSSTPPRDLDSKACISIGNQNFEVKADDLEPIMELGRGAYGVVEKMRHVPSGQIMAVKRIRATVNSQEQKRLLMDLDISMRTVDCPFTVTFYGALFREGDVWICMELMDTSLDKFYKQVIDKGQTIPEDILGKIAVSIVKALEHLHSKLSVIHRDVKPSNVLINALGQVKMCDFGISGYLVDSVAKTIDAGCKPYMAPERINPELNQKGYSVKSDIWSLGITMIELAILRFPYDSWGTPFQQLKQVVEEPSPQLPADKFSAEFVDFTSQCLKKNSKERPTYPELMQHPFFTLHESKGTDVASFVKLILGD
The settings on record: at 1 µM.

The target in assay [11] is T1, Dual specificity mitogen-activated protein kinase kinase 6 (Homo sapiens). The note with it: at 10 µM.
The target in assay [12] is T2, Dual specificity mitogen-activated protein kinase kinase 7 (Homo sapiens) (UniProt O14733).
T2 sequence (whole entry): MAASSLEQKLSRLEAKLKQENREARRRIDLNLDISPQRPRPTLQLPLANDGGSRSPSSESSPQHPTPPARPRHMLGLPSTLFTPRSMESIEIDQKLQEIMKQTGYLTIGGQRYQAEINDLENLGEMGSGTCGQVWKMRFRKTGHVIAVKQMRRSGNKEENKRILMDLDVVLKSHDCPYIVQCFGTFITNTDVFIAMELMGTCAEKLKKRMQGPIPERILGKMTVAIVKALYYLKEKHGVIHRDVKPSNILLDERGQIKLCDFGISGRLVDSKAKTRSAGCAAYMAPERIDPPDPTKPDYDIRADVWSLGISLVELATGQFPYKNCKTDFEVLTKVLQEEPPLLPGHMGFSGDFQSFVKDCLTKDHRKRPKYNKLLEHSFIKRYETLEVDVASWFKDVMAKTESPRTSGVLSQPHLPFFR
The settings on record: at 1 µM.

The target of assay [13] is T2, Dual specificity mitogen-activated protein kinase kinase 7 (Homo sapiens). The note with it: at 10 µM.
The target in assay [14] is Myosin light chain kinase, smooth muscle (Homo sapiens) (UniProt Q15746). The settings on record: at 1 µM.
Assay [15] shares this target. The note with it: at 10 µM.
Assay [16] has as its target Mitogen-activated protein kinase kinase kinase 9 (Homo sapiens) (UniProt P80192). The settings on record: at 1 µM.
Assay [17] shares this target. The note with it: at 10 µM.
Assay [18] addresses Serine/threonine-protein kinase MRCK alpha (Homo sapiens) (UniProt Q5VT25). The note with it: at 1 µM.
The target is the same in assay [19]. The settings on record: at 10 µM.
Assay [20] has as its target MAP kinase-activated protein kinase 3 (Homo sapiens) (UniProt Q16644). The note with it: at 10 µM.

Structures are written as SMILES.

Sequence of Myosin light chain kinase, smooth muscle (Homo sapiens) (Q15746 whole entry): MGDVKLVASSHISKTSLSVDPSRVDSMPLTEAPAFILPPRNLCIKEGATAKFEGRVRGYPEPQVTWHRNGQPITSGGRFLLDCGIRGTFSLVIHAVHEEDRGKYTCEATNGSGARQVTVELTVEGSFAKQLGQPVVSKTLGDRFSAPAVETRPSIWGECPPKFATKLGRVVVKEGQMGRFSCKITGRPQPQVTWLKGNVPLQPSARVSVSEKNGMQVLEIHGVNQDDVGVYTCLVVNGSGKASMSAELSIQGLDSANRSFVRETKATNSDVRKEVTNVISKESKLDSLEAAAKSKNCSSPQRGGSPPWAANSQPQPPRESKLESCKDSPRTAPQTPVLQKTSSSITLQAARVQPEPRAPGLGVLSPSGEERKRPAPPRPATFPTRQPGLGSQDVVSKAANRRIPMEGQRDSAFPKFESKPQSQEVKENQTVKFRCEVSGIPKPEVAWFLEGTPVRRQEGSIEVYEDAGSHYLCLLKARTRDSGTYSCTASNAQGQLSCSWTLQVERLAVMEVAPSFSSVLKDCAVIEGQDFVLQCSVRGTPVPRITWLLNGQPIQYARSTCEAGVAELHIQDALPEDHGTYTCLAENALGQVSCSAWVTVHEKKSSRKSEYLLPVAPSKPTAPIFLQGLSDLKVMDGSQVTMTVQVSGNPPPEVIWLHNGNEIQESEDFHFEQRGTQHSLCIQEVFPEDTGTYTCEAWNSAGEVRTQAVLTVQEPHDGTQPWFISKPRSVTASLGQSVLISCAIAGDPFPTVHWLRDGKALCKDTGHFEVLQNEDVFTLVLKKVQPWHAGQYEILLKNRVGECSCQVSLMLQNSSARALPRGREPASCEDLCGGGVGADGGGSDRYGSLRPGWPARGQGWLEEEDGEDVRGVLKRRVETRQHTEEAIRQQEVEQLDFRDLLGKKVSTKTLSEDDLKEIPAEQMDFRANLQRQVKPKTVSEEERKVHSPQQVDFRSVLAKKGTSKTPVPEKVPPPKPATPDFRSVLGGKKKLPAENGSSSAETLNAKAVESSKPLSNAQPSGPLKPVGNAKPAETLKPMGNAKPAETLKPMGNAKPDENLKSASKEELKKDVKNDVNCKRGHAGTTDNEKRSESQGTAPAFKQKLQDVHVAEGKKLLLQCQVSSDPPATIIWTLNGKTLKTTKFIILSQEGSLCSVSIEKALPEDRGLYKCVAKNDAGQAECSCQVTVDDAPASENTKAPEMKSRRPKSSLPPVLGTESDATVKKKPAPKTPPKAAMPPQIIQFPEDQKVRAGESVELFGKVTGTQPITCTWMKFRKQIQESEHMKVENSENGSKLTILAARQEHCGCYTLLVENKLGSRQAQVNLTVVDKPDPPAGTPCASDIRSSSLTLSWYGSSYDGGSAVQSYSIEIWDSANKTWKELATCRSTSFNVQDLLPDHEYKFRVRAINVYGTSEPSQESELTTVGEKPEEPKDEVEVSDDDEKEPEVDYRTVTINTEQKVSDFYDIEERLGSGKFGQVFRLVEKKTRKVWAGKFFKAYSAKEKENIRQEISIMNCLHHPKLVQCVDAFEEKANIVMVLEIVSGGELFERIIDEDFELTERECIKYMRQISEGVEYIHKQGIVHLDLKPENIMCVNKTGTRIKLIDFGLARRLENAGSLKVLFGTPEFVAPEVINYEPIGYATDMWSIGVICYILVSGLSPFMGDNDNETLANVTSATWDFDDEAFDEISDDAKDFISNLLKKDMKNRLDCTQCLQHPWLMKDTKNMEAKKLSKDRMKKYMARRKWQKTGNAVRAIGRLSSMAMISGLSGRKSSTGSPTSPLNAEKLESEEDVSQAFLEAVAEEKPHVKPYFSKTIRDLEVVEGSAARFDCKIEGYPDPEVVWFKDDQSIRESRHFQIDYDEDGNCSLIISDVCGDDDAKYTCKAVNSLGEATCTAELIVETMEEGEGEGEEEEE
Sequence of Misshapen-like kinase 1 (Homo sapiens) (Q8N4C8 whole entry, looked up): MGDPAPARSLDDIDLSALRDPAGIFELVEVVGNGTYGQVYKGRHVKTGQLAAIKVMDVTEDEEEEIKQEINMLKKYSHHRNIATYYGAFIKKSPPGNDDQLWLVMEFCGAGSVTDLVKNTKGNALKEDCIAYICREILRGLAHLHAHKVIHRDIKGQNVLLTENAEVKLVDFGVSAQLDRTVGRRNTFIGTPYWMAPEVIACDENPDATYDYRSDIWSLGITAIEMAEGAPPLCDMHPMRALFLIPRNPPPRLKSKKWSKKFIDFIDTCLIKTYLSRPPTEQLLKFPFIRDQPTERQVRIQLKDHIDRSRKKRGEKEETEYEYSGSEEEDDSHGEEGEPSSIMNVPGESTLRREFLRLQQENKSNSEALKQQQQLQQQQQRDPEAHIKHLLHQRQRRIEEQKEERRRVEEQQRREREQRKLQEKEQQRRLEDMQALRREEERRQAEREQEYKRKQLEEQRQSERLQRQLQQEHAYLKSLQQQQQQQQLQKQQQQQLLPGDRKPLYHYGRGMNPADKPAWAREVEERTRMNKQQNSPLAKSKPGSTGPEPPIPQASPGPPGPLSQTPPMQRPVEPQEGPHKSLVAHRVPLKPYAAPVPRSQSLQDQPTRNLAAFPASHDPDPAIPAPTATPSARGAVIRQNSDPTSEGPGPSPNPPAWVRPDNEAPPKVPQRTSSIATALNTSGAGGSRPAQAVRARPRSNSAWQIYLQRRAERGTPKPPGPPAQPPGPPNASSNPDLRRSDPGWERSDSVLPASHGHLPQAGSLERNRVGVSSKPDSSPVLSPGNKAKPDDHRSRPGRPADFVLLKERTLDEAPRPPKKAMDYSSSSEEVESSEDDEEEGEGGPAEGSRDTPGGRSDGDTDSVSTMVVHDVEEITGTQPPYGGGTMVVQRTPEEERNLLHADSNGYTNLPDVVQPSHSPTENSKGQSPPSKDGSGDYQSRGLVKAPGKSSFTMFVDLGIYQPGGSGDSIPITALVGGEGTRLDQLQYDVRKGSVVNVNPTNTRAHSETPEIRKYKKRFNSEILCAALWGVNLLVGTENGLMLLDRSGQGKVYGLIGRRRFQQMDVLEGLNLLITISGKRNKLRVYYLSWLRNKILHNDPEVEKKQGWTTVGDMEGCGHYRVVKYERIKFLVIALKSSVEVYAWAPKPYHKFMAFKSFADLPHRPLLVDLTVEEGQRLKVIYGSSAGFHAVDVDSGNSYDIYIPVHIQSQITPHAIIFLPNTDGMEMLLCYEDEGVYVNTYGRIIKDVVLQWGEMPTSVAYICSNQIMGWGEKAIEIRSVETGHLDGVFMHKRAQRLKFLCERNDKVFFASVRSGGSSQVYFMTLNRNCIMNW
Sequence of Serine/threonine-protein kinase MARK1 (Homo sapiens) (Q9P0L2 whole entry, looked up): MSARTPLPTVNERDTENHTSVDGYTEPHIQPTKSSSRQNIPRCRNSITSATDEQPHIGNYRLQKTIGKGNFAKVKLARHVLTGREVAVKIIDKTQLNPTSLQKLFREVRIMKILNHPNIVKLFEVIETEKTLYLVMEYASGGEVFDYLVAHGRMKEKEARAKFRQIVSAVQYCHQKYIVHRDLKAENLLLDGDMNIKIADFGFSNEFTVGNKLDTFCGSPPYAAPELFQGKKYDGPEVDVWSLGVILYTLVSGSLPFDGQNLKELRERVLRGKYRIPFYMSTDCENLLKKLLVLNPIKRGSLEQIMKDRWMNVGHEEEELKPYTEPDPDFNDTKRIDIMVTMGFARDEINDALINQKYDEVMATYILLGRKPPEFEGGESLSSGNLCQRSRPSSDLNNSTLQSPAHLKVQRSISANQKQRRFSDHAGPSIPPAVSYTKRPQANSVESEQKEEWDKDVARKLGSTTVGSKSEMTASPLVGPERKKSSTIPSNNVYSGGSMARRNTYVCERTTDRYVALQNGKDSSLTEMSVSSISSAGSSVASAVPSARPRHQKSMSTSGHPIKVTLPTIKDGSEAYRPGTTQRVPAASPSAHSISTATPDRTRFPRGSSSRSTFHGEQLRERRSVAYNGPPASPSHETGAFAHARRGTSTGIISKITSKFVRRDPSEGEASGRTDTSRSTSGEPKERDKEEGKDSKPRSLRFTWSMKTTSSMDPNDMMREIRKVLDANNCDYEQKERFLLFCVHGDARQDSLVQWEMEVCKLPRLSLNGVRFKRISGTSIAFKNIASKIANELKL
Sequence of Maternal embryonic leucine zipper kinase (Homo sapiens) (Q14680 whole entry, looked up): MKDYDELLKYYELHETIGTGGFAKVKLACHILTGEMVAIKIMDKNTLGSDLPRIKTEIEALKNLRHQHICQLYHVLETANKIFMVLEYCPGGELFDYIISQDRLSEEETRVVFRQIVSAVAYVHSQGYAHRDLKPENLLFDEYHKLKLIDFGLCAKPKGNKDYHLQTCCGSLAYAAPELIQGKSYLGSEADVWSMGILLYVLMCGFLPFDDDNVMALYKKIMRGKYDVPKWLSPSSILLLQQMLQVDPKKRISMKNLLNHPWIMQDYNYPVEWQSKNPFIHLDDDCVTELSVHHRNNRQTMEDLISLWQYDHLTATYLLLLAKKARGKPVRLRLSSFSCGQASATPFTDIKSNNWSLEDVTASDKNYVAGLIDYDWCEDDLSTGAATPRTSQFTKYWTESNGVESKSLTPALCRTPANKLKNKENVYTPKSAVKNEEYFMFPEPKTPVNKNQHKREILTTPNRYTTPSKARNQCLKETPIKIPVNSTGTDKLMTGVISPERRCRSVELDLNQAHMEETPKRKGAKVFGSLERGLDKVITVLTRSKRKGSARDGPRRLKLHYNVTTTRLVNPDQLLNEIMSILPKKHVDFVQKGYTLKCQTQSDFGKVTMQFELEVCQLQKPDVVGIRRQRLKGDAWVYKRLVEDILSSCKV
Sequence of MAP kinase-activated protein kinase 3 (Homo sapiens) (Q16644 whole entry, looked up): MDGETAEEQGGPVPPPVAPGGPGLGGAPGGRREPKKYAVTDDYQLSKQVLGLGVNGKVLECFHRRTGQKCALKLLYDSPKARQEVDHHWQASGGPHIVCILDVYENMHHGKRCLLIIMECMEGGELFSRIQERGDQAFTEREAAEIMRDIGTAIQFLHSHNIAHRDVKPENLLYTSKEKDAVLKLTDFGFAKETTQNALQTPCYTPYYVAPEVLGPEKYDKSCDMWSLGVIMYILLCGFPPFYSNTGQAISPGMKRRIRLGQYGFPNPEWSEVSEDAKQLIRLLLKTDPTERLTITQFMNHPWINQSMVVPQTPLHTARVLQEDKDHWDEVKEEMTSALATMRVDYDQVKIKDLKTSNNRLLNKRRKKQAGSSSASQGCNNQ

As to `N#Cc1cnc2cnc(NCc3cccnc3)cc2c1Nc1ccc(F)c(Cl)c1`, the residual activity in [1] is 64%; in assay [2], -1%; in [3], -1%; in assay [4], 91%; in assay [5] it was 91%; in assay [6], 2%. Besides, the residual activity in assay [7] turned out to be 0%; in [8], 93%; in assay [9], 90%; in [10], 10%; in [11], 7%; in assay [12], 83%. In addition, the residual activity worked out at 74% in assay [13]; 69% in [14]; 46% in assay [15]; 99% in [16]; 99% in assay [17]; 14% in [18]. Moreover, the residual activity in assay [19] stood at 9%.
With `Cn1cc(/C=C2\C(=O)Nc3ccc(S(N)(=O)=O)cc32)c2ccccc21`, the residual activity in assay [1] was 71%; in [20] it was 88%; in assay [2], 23%; in assay [3], 7%; in assay [4], 42%; in assay [5], 19%. Further, the residual activity in assay [6] amounted to 42%; in [7], 51%; in [8] it was 56%; in assay [9], 61%; in assay [10] it was 69%; in assay [11], 85%. Moreover, the residual activity came to 89% in assay [12]; 59% in [13]; 63% in assay [14]; 82% in assay [15]; 6% in assay [16]; 3% in assay [17]. The results for the residual activity in [18] and in [19] were 103% and 89%, respectively.
As to `O=C1Nc2ccc(Br)cc2/C1=C\c1cc2c([nH]1)CCCC2`, the residual activity in assay [1] came out at 106%; in assay [20], 101%; in assay [2], 72%; in assay [3], 59%; in [6], 78%; in assay [10], 76%. For the same compound, the residual activity in assay [11] amounted to 84%; in assay [14], 83%; in assay [15], 84%; in [16], 63%; in [17], 49%; in assay [18] it was 108%. Also, the residual activity in assay [19] worked out at 110%.
Take `Cc1cc(Nc2nc(-c3ccccc3)nc3ccccc23)n[nH]1`: the residual activity in assay [2] worked out at 66%; in assay [3], 26%; in [5] it was 67%; in [6] it was 46%; in assay [7], 7%; in assay [8] it was 61%. The residual activity in [9] worked out at 14%; in [10] it was 101%; in [11] it was 71%; in [12], 72%; in assay [13] it was 58%; in assay [14] it was 55%. Besides, the residual activity in assay [15] came to 9%; in assay [16], 4%; in assay [17] it was 1%; in [18] it was 122%; in assay [19], 110%.
Turning to `Cc1cncc2cccc(S(=O)(=O)N3CCCN(C(=O)CN)C[C@H]3C)c12`, the residual activity worked out at 87% in [1]; 73% in [2]; 43% in assay [3]; 74% in [6]; 24% in [7]; 91% in assay [8]. Also, the residual activity is 72% in assay [9]; 82% in [12]; 94% in [14]; 99% in [15]; 86% in [16]; 62% in assay [17]. For the same compound, the results for the residual activity in assay [18] and in assay [19] were 98% and 99%, respectively.
Regarding `COc1cc2ncnc(Nc3ccc(NC(=O)c4ccccc4)cc3)c2cc1OC`, the residual activity turned out to be 98% in [1]; 93% in assay [20]; 105% in assay [2]; 95% in [3]; 77% in assay [6]; 50% in assay [7]. In addition, the residual activity in assay [9] came out at 92%; in assay [11], 97%; in assay [12], 92%; in [13] it was 74%; in assay [14], 77%; in [15], 96%. The residual activity in assay [16] came out at 72%; in assay [17], 22%; in [18], 105%.
As to `O=[N+]([O-])c1ccc(-c2nc(-c3ccc(F)cc3)c(-c3ccncc3)[nH]2)cc1`, the residual activity in assay [1] amounted to 102%; in [20] it was 104%; in assay [2], 91%; in [3], 90%; in assay [4], 109%; in assay [5], 127%. Also, the residual activity in assay [6] turned out to be 97%; in assay [7], 87%; in assay [8], 74%; in assay [9], 63%; in assay [10], 50%; in assay [11] it was 4%. Besides, the residual activity in assay [12] was 101%; in [13], 98%; in [14], 100%; in assay [15] it was 86%; in assay [17], 83%; in [18], 126%. Further, the residual activity in [19] came to 98%.
Regarding `Cc1cccc(-c2[nH]c(C(C)(C)C)nc2-c2ccc3c(c2)OCO3)n1`, the residual activity was found to be 96% in assay [1]; 85% in [2]; 77% in [3]; 96% in assay [5]; 75% in assay [6]; 103% in assay [7]. In addition, the residual activity in assay [8] is 101%; in assay [9] it was 90%; in assay [10], 70%; in assay [11], 39%; in assay [12], 107%; in assay [13], 83%. Moreover, the residual activity in [14] was 84%; in assay [15], 90%; in assay [16] it was 99%.

(Values after ChEMBL document CHEMBL2218924, “A broad activity screen in support of a chemogenomic map for kinase signalling research and drug discovery” (Biochem J, 2013).)
